The values that follow come from PubChem BioAssay (Tox21).

Unmarked numbers belong to inactive results. Inconclusive results are not listed. Activity calls are given as the source filed them. Unless noted, calls follow the shape of the full dose curve.

A short description of experiment [1]: Nuclear factor erythroid 2-related factor 2/antioxidant responsive element (Nrf2/ARE) small molecule agonists: qHTS cell viability counter screen in human keratinocytes (AID 1919968; active = well fitted curve in the direction sought with a large enough effect in the repeat runs; an effect the other way counts as inactive or inconclusive; also: nearly all actives have a fitted effect of over 55% in size). Put shortly: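 Seed 1,500 KeratinoSens cells per well, then incubate 5 h at 37 C/5% CO2. Add compounds in DMSO and incubate 23 h. Add CellTiter-Fluor, wait 1 h and read fluorescence.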
In general terms: qHTS replaces the single test concentration by a dilution series.

A short description of experiment [2]: Nuclear factor erythroid 2-related factor 2/antioxidant responsive element (Nrf2/ARE) small molecule agonists: luciferase reporter gene qHTS assay in human keratinocytes (AID 1919969). Also: nearly all actives have a fitted effect of over 35% in size. A general note: Reporter assays use an easily measured gene product as a stand-in for the process of interest.
Experiment [3] concerns the target Gonadotropin-releasing hormone receptor (Homo sapiens) (UniProt P30968). The experiment is described as follows: Human gonadotropin-releasing hormone receptor (GnRHR) small molecule agonists, calcium flux assay in GnRHR-HEK293 cells (AID 1920063). Also: nearly all actives have a fitted effect of over 35% in size. In a few lines: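 Cells: HEK293 stably expressing human GnRHR. Steps: overnight (18 h) culture, 1 h calcium dye loading at 37 C, compound addition, kinetic fluorescence read at 480/540 nm. Each compound tested at 15 concentrations in triplicate.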

The target in experiment [4] is KiSS-1 receptor (Homo sapiens) (UniProt Q969F8). The experiment is described as follows: Human kisspeptin (KISS1R) small molecule agonists, calcium flux assay in KISS1R-HEK293 cells (AID 1920064; active = well fitted curve in the direction sought with a large enough effect in the repeat runs; an effect the other way counts as inactive or inconclusive). In a few lines:
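Cells plated and incubated 18 h; dye added, 1 h at 37 C; compounds in DMSO pinned in; signal read at 480/540 nm every second for 3 min. Each compound tested at 15 concentrations in triplicate.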
(Calcium assays in cells follow changes in intracellular calcium, usually with a dye or a luminescent sensor.)

Experiment [5] in a line: G protein-coupled receptor (GPCR) small molecule agonists, calcium flux assay: HEK293 wild type cell line counter screen (AID 1920065). In a few lines:
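Counter-screen of the Tox21 10K library for non-specific calcium release: dye-loaded cells received compounds in DMSO and were monitored by kinetic fluorescence (480/540 nm, 3 min). Fifteen concentrations, run in triplicate.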

A short description of experiment [6]: p53 small molecule agonists, cell-based qHTS assay with human liver microsomes (AID 1963577). Put shortly: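 p53RE-bla reporter cells were pre-incubated 5 h at 37 C, then treated with compounds plus human liver microsomes (0.5 mg/mL final) and NADPH (0.5 mg/mL final) for 16 h at 37 C. Beta-lactamase activity was read by LiveBLAzer fluorescence after 2 h at room temperature.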

Experiment [7] in a line: p53 small molecule agonists, cell-based qHTS assay with rat liver microsomes (AID 1963578). Put shortly: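 p53RE-bla cells were exposed to compounds together with rat liver microsomes (0.5 mg/mL final) and NADPH (0.5 mg/mL final) for 16 h at 37 C, then read by LiveBLAzer beta-lactamase fluorescence after 2 h at room temperature.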
Experiment [8] is described as follows: p53 small molecule agonists, cell-based qHTS assay with human liver microsomes: qHTS cell viability counter screen (AID 1963579). Also: nearly all actives have a fitted effect of over 45% in size. In a few lines:
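p53RE-bla cells (4,000/well) were pre-incubated 5 h at 37 C, then given compounds in DMSO plus human liver microsomes (0.5 mg/mL final) and NADPH (0.5 mg/mL final) for 16 h at 37 C. Viability was read by CellTiter-Glo luminescence.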

Experiment [9] is described as follows: p53 small molecule agonists, cell-based qHTS assay with rat liver microsomes: qHTS cell viability counter screen (AID 1963580). Also: nearly all actives have a fitted effect of over 45% in size. Put shortly: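 HCT-116 p53RE-bla, 4,000 cells/well, 5 h pre-incubation; cpd + rat liver microsomes 0.5 mg/mL + NADPH 0.5 mg/mL (final); 16 h, 37 C; CellTiter-Glo, 30 min RT; luminescence.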
A short description of experiment [10]: p53 small molecule agonists, cell-based qHTS assay: qHTS cell viability counter screen (AID 1963581). Also: nearly all actives have a fitted effect of over 45% in size. Put shortly: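 Cells: HCT-116 with p53 response element-driven beta-lactamase. Treatment: 16 h, 37 C, compounds in DMSO. Read: CellTiter-Glo luminescence after 30 min RT.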
The nature of experiment [11]: p53 small molecule agonists, cell-based qHTS assay (AID 1963582; active = well fitted activation curve with a large enough effect in the signal ratio in the repeat runs, not every such curve was filed as active; the % refers to the signal ratio). In a few lines: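 Quantitative HTS in p53RE-bla cells: after a 5 h settling period, compounds delivered in DMSO were left on cells for 16 h at 37 C, and reporter induction was measured as fluorescence following 2 h substrate loading.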
Experiment [12] has as its target 5-hydroxytryptamine receptor 2A (Homo sapiens) (UniProt P28223). The experiment is described as follows: 5-hydroxytryptamine receptor 2A (HTR2A) small molecule antagonists, cell-based qHTS assay (AID 1963586). Also: nearly all actives have a fitted effect of over 45% in size. In a few lines: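 Antagonist-mode intracellular calcium assay: DOI (4 nM) added after 5 min compound pre-incubation at room temperature to dye-loaded HTR2A-CHO cells. Fluorescence followed for 3 min, sampled every second.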

Experiment [13] shares this target. The experiment in a line: 5-hydroxytryptamine receptor 2A (HTR2A) small molecule agonists, cell-based qHTS assay (AID 1963587). Also: nearly all actives have a fitted effect of over 30% in size. Put shortly: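 Kinetic calcium-flux fluorescence (2 min, 1 sec intervals) after compound addition in agonist mode. HTR2A-CHO cells were cultured 18 h, then dye-loaded 1 h at 37 C.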
The target in experiment [14] is Muscarinic acetylcholine receptor M1 (Homo sapiens) (UniProt P11229). The experiment is described as follows: Cholinergic receptor muscarinic 1 (CHRM1) small molecule antagonists, cell-based qHTS assay (AID 1963588). Also: nearly all actives have a fitted effect of over 40% in size. Put shortly:
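CHRM1-CHO calcium-flux assay, antagonist mode. Cells were seeded 18 h, dye-loaded 1 h at 37 C and given compound for 5 min at RT, then acetylcholine was added at 50nM. FDSS fluorescence was read 3 min; 15 concentrations, three runs.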

Experiment [15] shares this target. The experiment in a line: Cholinergic receptor muscarinic 1 (CHRM1) small molecule agonists, cell-based qHTS assay (AID 1963589). Also: nearly all actives have a fitted effect of over 35% in size. Put shortly: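 Agonist-mode qHTS in CHO cells stably carrying human muscarinic M1. Intracellular calcium is tracked by fluorescence every second after compound transfer; each compound runs at 15 concentrations in three independent runs.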

Experiment [16] can be described thus: cAMP Responsive Elements (CRE) small molecule agonists, cell-based qHTS assay (AID 1963590). Put shortly:
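Agonist mode qHTS in CRE-bla HEK 293T cells: compounds dosed from DMSO for 3 h at 37 C/5% CO2, followed by LiveBLAzer B/G FRET substrate for 2 h at room temperature.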

A short description of experiment [17]: cAMP Responsive Elements (CRE) small molecule antagonists, cell-based qHTS assay (AID 1963591; active = well fitted inhibition curve with a large enough effect in the signal ratio in the repeat runs, not every such curve was filed as active; the % refers to the signal ratio). In a few lines: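 Antagonist mode: test compounds are co-incubated with the adenylyl cyclase activator NKH477 (0.25 uM final) on CRE-bla HEK293T cells for 3 h at 37 °C, followed by LiveBLAzer substrate loading.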
The target in experiment [18] is Beta-2 adrenergic receptor (Homo sapiens) (UniProt P07550). The experiment in a line: Adrenergic beta2 receptor (ADRB2) small molecule antagonists, cell-based qHTS assay (AID 1963592). Also: series mostly up to about 92 µM; nearly all actives have a fitted effect of over 50% in size. Put shortly: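 Cells (CHO, stable ADRB2 overexpression) incubated 18-20hr at 37C; compounds added from DMSO; agonist mix (1nM isoproterenol, 100uM IBMX, 25uM Ro-20-1724) added; 0.5hr RT; d2-cAMP and anti-cAMP-cryptate added; 1hr RT; 665/615 nm read.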

Experiment [19] addresses D(2) dopamine receptor (Homo sapiens) (UniProt P14416). The experiment in a line: Dopamine D2 receptor (DRD2) small molecule agonists, cell-based qHTS assay (AID 1963594). Also: nearly all actives have a fitted effect of over 35% in size. Also: potency is read from the fitted curve at half-maximal effect. Put shortly: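 cAMP accumulation in DRD2-HEK293 cells measured by HTRF after 1 h detection; compounds added 10 min before NKH477 (200nM […]) forskolin-analogue stimulation, 30 min at room temperature, with Ro20-1724 present at 0.1 mM final.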

Experiment [20] has the same target. The experiment in a line: Dopamine D2 receptor (DRD2) small molecule antagonists, cell-based qHTS assay (AID 1963595; active = well fitted inhibition curve with a large enough effect in the signal ratio in the repeat runs, with a control signal flat; the % refers to the signal ratio). Put shortly:
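DRD2-HEK293; 0.1 mM Ro20-1724; cpd 10 min RT; NKH477 200 nM + quinpirole 12 nM, 30 min RT; HTRF cAMP (cAMP-d2/anti-cAMP cryptate), 665/620 nm ratio after 1 h.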

Chain of Gonadotropin-releasing hormone receptor (Homo sapiens) (P30968 whole entry, looked up): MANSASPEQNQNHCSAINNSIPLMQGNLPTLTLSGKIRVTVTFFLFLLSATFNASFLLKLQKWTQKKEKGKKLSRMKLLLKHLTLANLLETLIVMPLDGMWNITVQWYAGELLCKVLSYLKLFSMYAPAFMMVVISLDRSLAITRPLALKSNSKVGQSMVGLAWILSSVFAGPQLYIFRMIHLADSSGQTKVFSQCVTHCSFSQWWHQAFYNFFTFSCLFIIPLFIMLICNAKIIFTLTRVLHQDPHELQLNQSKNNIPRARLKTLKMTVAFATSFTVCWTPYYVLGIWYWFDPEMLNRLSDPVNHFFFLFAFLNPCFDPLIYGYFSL
Chain of D(2) dopamine receptor (Homo sapiens) (P14416 whole entry, looked up): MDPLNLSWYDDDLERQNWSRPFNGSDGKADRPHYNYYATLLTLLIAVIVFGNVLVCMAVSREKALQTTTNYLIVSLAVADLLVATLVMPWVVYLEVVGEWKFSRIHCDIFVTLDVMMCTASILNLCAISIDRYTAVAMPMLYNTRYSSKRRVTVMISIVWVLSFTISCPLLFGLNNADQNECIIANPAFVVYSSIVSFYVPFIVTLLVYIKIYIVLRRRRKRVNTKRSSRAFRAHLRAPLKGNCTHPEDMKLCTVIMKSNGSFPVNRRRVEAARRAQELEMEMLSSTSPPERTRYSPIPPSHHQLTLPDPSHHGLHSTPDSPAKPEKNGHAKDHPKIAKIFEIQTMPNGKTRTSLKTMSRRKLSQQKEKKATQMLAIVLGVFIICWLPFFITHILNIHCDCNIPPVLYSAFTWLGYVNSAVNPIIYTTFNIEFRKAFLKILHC
Chain of KiSS-1 receptor (Homo sapiens) (Q969F8 whole entry, looked up): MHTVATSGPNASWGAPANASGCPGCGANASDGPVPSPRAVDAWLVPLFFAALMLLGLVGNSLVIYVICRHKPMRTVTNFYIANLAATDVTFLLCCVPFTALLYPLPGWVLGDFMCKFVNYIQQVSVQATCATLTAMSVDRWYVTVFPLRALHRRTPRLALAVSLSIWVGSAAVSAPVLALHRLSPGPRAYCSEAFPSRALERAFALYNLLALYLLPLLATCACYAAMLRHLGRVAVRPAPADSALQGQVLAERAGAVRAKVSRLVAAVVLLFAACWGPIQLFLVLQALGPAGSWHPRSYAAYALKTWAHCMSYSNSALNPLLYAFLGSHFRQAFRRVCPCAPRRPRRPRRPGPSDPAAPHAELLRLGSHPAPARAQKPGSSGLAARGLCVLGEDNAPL
Chain of Beta-2 adrenergic receptor (Homo sapiens) (P07550 whole entry, looked up): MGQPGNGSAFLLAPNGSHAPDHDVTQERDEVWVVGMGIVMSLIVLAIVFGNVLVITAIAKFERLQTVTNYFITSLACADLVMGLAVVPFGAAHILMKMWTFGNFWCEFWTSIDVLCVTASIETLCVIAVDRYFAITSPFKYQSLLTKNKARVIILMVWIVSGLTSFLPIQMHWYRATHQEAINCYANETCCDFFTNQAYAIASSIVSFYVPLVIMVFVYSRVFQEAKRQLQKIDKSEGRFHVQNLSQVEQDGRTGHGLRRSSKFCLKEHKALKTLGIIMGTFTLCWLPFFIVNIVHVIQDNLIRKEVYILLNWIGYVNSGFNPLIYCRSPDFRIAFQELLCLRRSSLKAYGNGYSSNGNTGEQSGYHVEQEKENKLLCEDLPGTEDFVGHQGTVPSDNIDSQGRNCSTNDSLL
Chain of Muscarinic acetylcholine receptor M1 (Homo sapiens) (P11229 whole entry, looked up): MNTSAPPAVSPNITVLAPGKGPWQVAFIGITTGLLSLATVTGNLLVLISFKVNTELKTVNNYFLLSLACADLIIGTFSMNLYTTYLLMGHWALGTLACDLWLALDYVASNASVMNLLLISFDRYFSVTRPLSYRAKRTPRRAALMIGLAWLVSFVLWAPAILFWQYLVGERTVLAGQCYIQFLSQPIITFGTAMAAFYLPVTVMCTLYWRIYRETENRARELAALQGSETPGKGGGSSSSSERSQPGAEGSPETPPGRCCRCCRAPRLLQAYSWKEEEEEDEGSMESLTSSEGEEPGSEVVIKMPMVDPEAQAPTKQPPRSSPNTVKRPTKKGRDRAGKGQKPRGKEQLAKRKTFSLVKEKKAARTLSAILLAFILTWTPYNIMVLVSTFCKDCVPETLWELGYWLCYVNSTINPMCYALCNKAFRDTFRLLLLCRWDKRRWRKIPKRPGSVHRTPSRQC
Chain of 5-hydroxytryptamine receptor 2A (Homo sapiens) (P28223 whole entry, looked up): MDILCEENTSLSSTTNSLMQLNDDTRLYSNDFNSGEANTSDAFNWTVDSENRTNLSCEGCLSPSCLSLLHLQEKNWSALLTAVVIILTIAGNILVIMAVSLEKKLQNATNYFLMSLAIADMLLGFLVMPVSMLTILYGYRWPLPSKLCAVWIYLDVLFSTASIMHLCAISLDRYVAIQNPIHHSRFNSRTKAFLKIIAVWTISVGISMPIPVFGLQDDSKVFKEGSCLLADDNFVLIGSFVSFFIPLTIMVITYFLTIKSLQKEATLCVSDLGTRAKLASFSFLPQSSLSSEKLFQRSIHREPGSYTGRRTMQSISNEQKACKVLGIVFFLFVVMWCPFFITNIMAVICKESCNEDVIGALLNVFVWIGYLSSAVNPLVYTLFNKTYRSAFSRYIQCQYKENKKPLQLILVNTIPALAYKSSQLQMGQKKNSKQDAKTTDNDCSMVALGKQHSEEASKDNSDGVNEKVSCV

As for `CN1C(=O)CC(c2ccccc2)C1=O` (centres undefined), the Potency result in experiment [1], in [2], in experiment [3], in experiment [6], in [7] and in experiment [8] was “inactive” throughout. For the same molecule, the Potency entry in experiment [9], in experiment [10], in experiment [11], in experiment [12], in experiment [13] and in [14] was “inactive” in each case. Also, the Potency entry in experiment [15], in experiment [16], in experiment [17], in experiment [18], in experiment [19] and in experiment [20] was “inactive” throughout. For the same molecule, the outcome in experiment [4] and in experiment [5] was inactive.
Take `CCC(C=O)CC`: the Potency entry in [1], in experiment [2], in experiment [3], in experiment [6], in experiment [7] and in experiment [8] was “inactive” in each case. Also, the Potency result in [9], in experiment [10], in [11], in [12], in experiment [13] and in experiment [14] was “inactive” each time. For the same molecule, the Potency entry in experiment [15], in [16], in experiment [17], in [18], in experiment [19] and in experiment [20] was “inactive” in each case. In addition, the outcome in experiment [4] and in experiment [5] was inactive.
Consider `O=C(O)CP(=O)(O)O`, for which the Potency result in experiment [1], in experiment [2], in [3], in experiment [6], in experiment [7] and in experiment [8] was “inactive” in each case. Moreover, the Potency result in experiment [9], in experiment [10], in experiment [11], in experiment [12], in experiment [13] and in [14] was “inactive” throughout. Further, the Potency result in [15], in experiment [16], in experiment [17], in experiment [18] and in experiment [19] was “inactive” each time. Besides, the outcome in [4] and in experiment [5] was inactive.
`Cc1ccc(N)nc1`: the Potency result in experiment [1], in experiment [2], in experiment [3], in [6], in experiment [7] and in [8] was “inactive” each time. Further, the Potency result in experiment [9], in experiment [10], in experiment [11], in experiment [12], in experiment [13] and in experiment [14] was “inactive” throughout. Besides, the Potency result in [15], in experiment [16], in [17], in [18], in experiment [19] and in experiment [20] was “inactive” throughout. Also, the outcome in experiment [4] and in experiment [5] was inactive.
On to `Cc1ccc(NC(N)=O)cc1`, for which the Potency result in experiment [1], in experiment [2], in experiment [3], in [6], in experiment [7] and in [8] was “inactive” in each case. For the same molecule, the Potency result in experiment [9], in experiment [10], in experiment [11], in [12], in experiment [13] and in [14] was “inactive” in each case. The Potency result in experiment [15], in experiment [16], in experiment [17], in experiment [18], in [19] and in experiment [20] was “inactive” throughout. The outcome in experiment [4] and in experiment [5] was inactive.
As to `CN=C(NC#N)NCCSCc1csc(N=C(N)N)n1`, the Potency entry in experiment [1], in experiment [2], in experiment [3], in [6], in [7] and in experiment [8] was “inactive” each time. In addition, the Potency result in [9], in experiment [10], in [11], in experiment [12], in [13] and in [14] was “inactive” in each case. Besides, the Potency result in [15], in experiment [16], in [17], in experiment [18] and in experiment [20] was “inactive” each time. Besides, the outcome in experiment [4] and in experiment [5] was inactive. In experiment [19], the Potency is 19.9 µM (active).
For `FC1(F)C(F)(F)C(F)(F)C2(F)C(F)(C1(F)F)C(F)(F)C(F)(F)C1(F)C(F)(F)C(F)(F)C(F)(F)C(F)(F)C12F` (centres undefined), the Potency entry in [1], in [2], in experiment [3], in experiment [6], in experiment [7] and in experiment [8] was “inactive” throughout. The Potency entry in [9], in experiment [10], in experiment [11], in experiment [12], in experiment [13] and in experiment [14] was “inactive” in each case. Further, the Potency entry in experiment [15], in experiment [16], in experiment [17], in [18], in [19] and in experiment [20] was “inactive” in each case. Besides, the result in [4] and in [5] was inactive.
